Results from article PMC7862700, “An all-to-all approach to the identification of sequence-specific readers for epigenetic DNA modifications on cytosine”.

How the values were obtained:
Experiment in all cases: DAPPL (digital affinity profiling via proximity ligation, sequencing); 10 mM Tris-HCl pH 7.5, 50 mM NaCl, 1 mM DTT, 4% glycerol, room temperature, 30 min; GST-TFs on glutathione beads, 16-mer random dsDNA library, 0.1% formaldehyde crosslink after washing; high values mean tight binding
Conditions in all cases: protein: recombinant; tags: N-terminal GST; dsDNA, one strand shown
[1] = target: T1, FLI1 (Homo sapiens, UniProt Q01543 1-452)
T1 sequence: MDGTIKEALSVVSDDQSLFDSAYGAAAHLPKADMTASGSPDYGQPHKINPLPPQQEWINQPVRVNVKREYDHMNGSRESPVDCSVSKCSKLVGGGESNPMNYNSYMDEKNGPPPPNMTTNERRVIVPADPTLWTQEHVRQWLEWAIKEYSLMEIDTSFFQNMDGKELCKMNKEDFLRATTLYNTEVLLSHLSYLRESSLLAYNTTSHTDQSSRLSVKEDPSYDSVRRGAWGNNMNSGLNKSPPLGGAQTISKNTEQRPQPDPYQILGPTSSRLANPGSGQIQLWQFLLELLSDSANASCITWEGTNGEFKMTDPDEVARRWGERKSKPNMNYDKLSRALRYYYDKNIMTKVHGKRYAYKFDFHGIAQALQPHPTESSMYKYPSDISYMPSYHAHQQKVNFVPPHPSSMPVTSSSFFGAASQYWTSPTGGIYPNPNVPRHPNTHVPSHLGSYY
Method in brief: (§1)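 Binding signal is defined as a hexamer's read frequency for one factor over its frequency for the tag-only sample. To obtain reads, GST-fused human transcription factors were expressed in yeast, captured on glutathione beads, barcoded with DNA and pooled with that sample. Pools met 200 nmole of a 16-mer random double-stranded DNA library in Tris/NaCl/DTT/glycerol buffer for 30 min at room temperature before washing, 0.1% formaldehyde crosslinking, proximity ligation (BsaI/T4 ligase, 1 h, 37 °C), PCR and Illumina NextSeq500 sequencing.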

[2] = target: T2, ELK1 (Homo sapiens, UniProt P19419 1-428)
T2 sequence: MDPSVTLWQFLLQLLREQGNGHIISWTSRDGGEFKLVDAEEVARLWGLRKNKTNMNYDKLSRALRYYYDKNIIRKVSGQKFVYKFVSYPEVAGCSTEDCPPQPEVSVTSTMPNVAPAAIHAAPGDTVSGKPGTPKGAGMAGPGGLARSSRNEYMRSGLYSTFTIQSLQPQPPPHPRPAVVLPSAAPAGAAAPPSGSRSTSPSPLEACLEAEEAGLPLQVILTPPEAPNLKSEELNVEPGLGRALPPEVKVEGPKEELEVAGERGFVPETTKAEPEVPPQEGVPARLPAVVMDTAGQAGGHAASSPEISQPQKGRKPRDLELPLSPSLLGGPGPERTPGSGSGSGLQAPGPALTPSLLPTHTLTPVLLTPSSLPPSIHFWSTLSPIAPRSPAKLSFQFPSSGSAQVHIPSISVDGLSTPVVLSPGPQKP
Method in brief: as §1

[3] = target: T3, GABPA (Homo sapiens, UniProt Q06546 1-454)
T3 sequence: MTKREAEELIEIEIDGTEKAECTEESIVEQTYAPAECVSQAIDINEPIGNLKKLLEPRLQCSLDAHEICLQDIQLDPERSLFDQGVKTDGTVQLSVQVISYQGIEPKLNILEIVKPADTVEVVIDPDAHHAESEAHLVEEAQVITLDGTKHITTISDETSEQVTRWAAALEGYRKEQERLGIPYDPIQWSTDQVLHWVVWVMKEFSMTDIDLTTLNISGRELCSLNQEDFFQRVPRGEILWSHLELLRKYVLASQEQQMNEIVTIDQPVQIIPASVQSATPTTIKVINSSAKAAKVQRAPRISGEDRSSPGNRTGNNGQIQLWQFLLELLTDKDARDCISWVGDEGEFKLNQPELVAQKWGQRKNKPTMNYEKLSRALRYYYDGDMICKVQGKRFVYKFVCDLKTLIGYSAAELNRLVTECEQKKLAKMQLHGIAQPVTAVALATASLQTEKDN
Method in brief: as §1

[4] = target: T4, ERG (Homo sapiens, UniProt P11308 1-479)
T4 sequence: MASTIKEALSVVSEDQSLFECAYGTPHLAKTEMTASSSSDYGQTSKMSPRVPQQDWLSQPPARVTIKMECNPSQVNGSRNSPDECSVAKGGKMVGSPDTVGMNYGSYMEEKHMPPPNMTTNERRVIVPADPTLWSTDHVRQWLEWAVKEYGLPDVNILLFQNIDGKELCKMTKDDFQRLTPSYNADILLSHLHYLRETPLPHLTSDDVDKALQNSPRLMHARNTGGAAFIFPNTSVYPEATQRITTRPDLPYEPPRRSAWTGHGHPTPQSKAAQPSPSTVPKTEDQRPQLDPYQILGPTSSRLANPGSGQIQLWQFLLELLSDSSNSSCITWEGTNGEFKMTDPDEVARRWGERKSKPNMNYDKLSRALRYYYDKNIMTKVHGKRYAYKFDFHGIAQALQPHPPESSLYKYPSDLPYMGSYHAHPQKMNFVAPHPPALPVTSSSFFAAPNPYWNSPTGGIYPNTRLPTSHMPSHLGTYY
Method in brief: as §1

[5] = target: ELF1 (Homo sapiens, UniProt P32519 1-619)
Method in brief: as §1

[6] = target: T5, EHF (Homo sapiens, UniProt Q9NZC4 1-300)
T5 sequence: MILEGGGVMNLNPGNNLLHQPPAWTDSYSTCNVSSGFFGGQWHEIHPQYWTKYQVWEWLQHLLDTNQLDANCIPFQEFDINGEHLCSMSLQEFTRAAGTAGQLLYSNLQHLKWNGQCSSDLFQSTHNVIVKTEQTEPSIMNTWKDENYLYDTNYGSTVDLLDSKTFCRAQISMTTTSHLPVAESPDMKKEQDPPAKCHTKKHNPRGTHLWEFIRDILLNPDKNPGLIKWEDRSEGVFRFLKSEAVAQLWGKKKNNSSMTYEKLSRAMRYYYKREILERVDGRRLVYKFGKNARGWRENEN
Method in brief: as §1

[7] = target: SPI1 (Homo sapiens, UniProt P17947 1-270)
Method in brief: as §1

[8] = target: SPIB (Homo sapiens, UniProt Q01892 1-262)
Method in brief: as §1

[9] = target: ETV5 (Homo sapiens, UniProt P41161 1-510)
Method in brief: as §1

[10] = target: ELF4 (Homo sapiens, UniProt Q99607 1-663)
Method in brief: as §1

[11] = target: T6, ETV2 (Homo sapiens, UniProt O00321 1-342)
T6 sequence: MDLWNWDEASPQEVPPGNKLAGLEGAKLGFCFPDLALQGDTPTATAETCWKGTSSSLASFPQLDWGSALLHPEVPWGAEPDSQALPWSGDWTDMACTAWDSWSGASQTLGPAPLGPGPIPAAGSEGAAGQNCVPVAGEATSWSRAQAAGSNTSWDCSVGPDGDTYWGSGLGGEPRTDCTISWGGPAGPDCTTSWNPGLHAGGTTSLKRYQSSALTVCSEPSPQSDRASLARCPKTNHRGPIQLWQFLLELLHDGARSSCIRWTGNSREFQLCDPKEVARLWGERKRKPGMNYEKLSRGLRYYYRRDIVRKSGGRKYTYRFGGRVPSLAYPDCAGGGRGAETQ
Method in brief: as §1

[12] = target: T7, ELF3 (Homo sapiens, UniProt P78545 1-371)
T7 sequence: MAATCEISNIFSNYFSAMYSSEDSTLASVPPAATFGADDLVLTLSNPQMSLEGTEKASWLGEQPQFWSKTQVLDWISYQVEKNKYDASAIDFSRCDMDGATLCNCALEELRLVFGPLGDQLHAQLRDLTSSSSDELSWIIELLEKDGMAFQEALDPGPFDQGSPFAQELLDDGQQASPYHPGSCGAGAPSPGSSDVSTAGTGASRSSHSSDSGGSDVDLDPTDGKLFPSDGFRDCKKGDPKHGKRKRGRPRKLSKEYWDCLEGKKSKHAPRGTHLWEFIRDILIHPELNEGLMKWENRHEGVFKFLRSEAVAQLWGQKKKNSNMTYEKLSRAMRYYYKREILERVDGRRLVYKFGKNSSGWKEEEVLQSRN
Method in brief: as §1

[13] = target: ETV1 (Homo sapiens, UniProt P50549 1-477)
Method in brief: as §1

[14] = target: T8, ERF (Homo sapiens, UniProt P50548 1-548)
T8 sequence: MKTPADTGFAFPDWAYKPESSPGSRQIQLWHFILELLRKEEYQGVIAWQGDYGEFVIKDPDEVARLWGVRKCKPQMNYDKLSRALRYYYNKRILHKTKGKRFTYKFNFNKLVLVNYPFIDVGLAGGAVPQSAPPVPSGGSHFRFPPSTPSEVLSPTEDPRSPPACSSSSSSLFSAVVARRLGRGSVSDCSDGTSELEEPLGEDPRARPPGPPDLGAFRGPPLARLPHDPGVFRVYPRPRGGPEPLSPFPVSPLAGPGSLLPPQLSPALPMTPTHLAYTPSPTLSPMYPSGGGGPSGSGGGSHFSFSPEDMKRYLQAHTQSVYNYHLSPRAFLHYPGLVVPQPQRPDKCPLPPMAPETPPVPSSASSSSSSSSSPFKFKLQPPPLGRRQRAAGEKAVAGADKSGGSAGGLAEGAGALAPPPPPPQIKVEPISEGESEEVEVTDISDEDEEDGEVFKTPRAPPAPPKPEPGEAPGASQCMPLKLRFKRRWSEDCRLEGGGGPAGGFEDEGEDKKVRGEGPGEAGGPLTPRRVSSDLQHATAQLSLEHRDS
Method in brief: as §1

[15] = target: T9, ETV3L (Homo sapiens, UniProt Q6ZN32 1-361)
T9 sequence: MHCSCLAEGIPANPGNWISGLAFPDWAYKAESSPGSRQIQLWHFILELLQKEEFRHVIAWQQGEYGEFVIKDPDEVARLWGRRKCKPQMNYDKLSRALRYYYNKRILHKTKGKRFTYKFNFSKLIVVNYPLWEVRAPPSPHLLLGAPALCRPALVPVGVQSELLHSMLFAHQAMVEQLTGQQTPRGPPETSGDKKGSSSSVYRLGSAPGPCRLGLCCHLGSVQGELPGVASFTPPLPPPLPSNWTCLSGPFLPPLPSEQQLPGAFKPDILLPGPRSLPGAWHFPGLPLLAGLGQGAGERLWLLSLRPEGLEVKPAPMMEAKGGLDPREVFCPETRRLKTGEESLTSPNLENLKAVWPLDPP
Method in brief: as §1

[16] = target: T10, ETS2 (Homo sapiens, UniProt P15036 1-469)
T10 sequence: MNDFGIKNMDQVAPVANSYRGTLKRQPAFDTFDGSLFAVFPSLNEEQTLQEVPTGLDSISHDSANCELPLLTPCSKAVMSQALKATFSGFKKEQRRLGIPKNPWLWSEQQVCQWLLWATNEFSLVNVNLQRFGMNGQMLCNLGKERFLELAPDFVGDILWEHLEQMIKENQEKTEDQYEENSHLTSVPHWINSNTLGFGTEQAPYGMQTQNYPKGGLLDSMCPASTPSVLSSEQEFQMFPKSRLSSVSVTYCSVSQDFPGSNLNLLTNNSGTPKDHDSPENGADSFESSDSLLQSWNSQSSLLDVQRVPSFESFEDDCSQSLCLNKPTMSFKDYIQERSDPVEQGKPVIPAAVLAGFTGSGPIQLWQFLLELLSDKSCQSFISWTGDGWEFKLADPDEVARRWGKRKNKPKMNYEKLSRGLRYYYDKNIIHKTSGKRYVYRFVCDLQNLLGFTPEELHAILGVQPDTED
Method in brief: as §1

[17] = target: T11, ETV7 (Homo sapiens, UniProt Q9Y603 1-341)
T11 sequence: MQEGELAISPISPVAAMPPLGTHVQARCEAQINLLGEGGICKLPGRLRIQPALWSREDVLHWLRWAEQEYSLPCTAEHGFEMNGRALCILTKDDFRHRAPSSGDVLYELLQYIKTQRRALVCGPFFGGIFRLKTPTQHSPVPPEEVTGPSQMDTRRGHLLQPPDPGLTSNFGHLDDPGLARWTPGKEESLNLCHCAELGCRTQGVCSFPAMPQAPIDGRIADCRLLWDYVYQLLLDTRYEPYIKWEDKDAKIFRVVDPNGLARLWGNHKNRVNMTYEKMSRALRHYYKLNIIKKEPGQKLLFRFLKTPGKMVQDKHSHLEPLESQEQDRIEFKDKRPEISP
Method in brief: as §1

[18] = target: T12, ETV3 (Homo sapiens, UniProt P41162-2 1-143)
T12 sequence: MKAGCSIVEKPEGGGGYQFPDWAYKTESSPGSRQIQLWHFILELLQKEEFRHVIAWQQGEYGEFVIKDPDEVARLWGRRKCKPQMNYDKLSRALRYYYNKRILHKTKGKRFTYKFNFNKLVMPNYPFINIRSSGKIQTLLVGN
Method in brief: as §1

Sequence of ETV5 (P41161 whole entry): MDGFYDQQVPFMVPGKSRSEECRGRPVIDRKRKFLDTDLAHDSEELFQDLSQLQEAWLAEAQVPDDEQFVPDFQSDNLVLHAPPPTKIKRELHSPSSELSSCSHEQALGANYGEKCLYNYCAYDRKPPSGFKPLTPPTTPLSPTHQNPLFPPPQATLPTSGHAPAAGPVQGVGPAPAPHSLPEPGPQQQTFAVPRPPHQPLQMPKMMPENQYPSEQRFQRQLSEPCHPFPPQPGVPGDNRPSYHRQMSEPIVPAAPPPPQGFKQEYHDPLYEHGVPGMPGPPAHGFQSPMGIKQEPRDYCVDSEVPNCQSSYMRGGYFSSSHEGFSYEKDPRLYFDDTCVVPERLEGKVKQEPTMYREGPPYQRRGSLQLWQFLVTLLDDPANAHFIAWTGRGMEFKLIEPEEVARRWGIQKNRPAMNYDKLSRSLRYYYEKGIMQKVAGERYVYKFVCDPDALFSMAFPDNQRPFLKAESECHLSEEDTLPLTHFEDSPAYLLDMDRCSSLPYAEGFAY
Sequence of ELF1 (P32519 whole entry): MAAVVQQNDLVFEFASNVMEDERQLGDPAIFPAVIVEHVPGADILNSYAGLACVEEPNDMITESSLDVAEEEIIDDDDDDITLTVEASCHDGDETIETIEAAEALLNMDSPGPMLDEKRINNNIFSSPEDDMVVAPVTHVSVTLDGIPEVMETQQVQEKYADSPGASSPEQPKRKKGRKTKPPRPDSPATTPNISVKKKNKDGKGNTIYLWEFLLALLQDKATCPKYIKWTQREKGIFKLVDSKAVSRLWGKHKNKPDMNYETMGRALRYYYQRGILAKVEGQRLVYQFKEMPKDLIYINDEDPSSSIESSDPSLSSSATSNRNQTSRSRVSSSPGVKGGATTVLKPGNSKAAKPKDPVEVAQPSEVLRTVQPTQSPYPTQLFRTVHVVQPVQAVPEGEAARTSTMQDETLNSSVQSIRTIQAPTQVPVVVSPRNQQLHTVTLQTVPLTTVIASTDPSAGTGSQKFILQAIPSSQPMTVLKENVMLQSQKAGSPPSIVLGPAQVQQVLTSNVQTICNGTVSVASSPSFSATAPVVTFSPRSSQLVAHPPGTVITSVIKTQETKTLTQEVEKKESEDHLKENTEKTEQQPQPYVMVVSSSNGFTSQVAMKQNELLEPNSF
Sequence of ETV1 (P50549 whole entry): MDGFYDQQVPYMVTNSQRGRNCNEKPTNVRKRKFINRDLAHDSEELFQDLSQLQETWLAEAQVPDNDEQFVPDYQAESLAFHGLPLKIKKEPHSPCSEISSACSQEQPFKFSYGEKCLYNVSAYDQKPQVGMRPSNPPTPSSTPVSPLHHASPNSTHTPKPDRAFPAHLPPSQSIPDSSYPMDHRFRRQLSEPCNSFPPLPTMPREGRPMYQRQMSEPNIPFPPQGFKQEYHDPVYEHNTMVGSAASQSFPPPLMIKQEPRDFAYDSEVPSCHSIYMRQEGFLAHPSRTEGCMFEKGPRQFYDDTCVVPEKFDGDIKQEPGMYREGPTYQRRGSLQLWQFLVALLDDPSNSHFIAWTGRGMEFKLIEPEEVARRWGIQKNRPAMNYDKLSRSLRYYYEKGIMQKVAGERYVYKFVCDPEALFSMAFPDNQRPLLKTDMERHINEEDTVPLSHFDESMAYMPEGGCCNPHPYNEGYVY
Sequence of SPIB (Q01892 whole entry): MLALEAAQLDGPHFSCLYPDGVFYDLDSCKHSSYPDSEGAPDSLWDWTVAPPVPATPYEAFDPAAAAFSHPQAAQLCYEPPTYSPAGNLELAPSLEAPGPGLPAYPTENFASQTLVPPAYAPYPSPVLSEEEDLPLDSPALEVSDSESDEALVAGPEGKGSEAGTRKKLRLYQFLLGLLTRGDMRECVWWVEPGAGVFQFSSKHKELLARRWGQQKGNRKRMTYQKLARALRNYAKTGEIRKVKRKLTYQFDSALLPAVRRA
Sequence of ELF4 (Q99607 whole entry): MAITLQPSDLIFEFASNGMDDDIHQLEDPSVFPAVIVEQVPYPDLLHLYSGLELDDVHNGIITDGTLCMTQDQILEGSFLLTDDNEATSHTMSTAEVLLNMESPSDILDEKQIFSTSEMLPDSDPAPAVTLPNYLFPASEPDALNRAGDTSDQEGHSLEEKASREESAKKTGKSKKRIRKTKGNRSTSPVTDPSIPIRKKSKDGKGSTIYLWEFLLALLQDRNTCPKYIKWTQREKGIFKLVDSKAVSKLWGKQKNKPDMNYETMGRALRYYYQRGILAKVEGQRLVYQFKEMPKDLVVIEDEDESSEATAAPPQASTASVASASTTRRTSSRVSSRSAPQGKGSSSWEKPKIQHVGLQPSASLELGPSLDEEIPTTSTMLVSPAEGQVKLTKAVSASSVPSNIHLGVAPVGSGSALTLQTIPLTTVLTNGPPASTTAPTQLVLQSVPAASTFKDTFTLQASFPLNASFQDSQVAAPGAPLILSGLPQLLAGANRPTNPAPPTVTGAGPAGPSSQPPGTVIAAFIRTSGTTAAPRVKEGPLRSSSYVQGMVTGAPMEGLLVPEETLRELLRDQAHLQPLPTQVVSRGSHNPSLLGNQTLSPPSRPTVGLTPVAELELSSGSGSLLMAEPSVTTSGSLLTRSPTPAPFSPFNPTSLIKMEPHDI

## CGATGC
[1]
  binding signal: 1.13 fold enrichment (6-mer frequency, TF over GST control)
[2]
  binding signal: 1.1 fold enrichment (6-mer frequency, TF over GST control)
[3]
  binding signal: 1.19 fold enrichment (6-mer frequency, TF over GST control)
[4]
  binding signal: 1.08 fold enrichment (6-mer frequency, TF over GST control)
[5]
  binding signal: 1.02 fold enrichment (6-mer frequency, TF over GST control)
[6]
  binding signal: 1.09 fold enrichment (6-mer frequency, TF over GST control)
[7]
  binding signal: 1.12 fold enrichment (6-mer frequency, TF over GST control)
[8]
  binding signal: 1.06 fold enrichment (6-mer frequency, TF over GST control)
[9]
  binding signal: 1.11 fold enrichment (6-mer frequency, TF over GST control)
[10]
  binding signal: 1.19 fold enrichment (6-mer frequency, TF over GST control)
[11]
  binding signal: 1.15 fold enrichment (6-mer frequency, TF over GST control)
[12]
  binding signal: 1.2 fold enrichment (6-mer frequency, TF over GST control)
[13]
  binding signal: 1.03 fold enrichment (6-mer frequency, TF over GST control)
[14]
  binding signal: 1.07 fold enrichment (6-mer frequency, TF over GST control)
[15]
  binding signal: 1.18 fold enrichment (6-mer frequency, TF over GST control)
[16]
  binding signal: 1.06 fold enrichment (6-mer frequency, TF over GST control)
[17]
  binding signal: 1.04 fold enrichment (6-mer frequency, TF over GST control)
[18]
  binding signal: 1.17 fold enrichment (6-mer frequency, TF over GST control)
